Experimental data taken from PubChem BioAssay (EPA / NIEHS).
Activity calls are given as the source filed them. The calls were made as follows: active = hit-call score of the fitted dose curve at least 0.9, where 1 is the maximum; inactive = score below 0.9.

Assays:
Details in all cases: mRNA level, 48 h; actives raise or lower the signal
[1] = read-out: Early growth response protein 1 (EGR1) transcription factor, EGR1 (gene 1958); test: LTEA_HepaRG_EGR1: Life Technologies and Expression Analysis (LTEA) Assay for Early growth response protein 1 (EGR1) transcription factor using HepaRG (AID 2283490)
Method in brief: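 Differentiated human HepaRG cells in serum-free induction medium were exposed in duplicate for 48 h to eight concentrations (top 100 uM, half-log steps) in 0.5% DMSO. EGR1 mRNA was quantified by qRT-PCR, normalized to ACTB, GAPDH and POLR2A, and fitted bidirectionally versus DMSO.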

[2] = read-out: Ezrin (EZR), EZR (gene 7430); test: LTEA_HepaRG_EZR: Life Technologies and Expression Analysis (LTEA) Assay for Ezrin (EZR) using HepaRG (AID 2283491)
Method in brief: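 Gain or loss of EZR mRNA is scored relative to 0.5% DMSO in human HepaRG cultures treated 48 h with test chemicals in duplicate, eight half-log concentrations from 100 uM.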

[3] = read-out: Cytochrome P450 3A7 (Homo sapiens) (UniProt P24462); test: LTEA_HepaRG_CYP3A7: Life Technologies and Expression Analysis (LTEA) Assay for CYP3A7 using HepaRG (AID 2283492)
Method in brief: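 Differentiated HepaRG cells in serum-free induction medium exposed 48 h in duplicate to 8-point half-log series from 100 uM top in 0.5% DMSO. CYP3A7 mRNA by qRT-PCR, normalized to ACTB/GAPDH/POLR2A, bidirectional fit versus DMSO.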

[4] = read-out: CYP3A5 (gene 1577); test: LTEA_HepaRG_CYP3A5: Life Technologies and Expression Analysis (LTEA) Assay for CYP3A5 using HepaRG (AID 2283493)
Method in brief: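 HepaRG plated 48 h, switched to serum-free induction medium, chemicals added 48 h (max 100 uM, half-log, 0.5% DMSO). RNA isolated; CYP3A5 by TaqMan qRT-PCR. Gain/loss vs DMSO.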

[5] = read-out: Fatty Acid-Binding Protein 1 (FABP1), FABP1 (gene 2168); test: LTEA_HepaRG_FABP1: Life Technologies and Expression Analysis (LTEA) Assay for Fatty Acid-Binding Protein 1 (FABP1) using HepaRG (AID 2283494)
Method in brief: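 Differentiated human HepaRG cells were exposed in duplicate for 48 h in serum-free induction medium to 8-point half-log concentration series topping at 100 uM in 0.5% DMSO. FABP1 mRNA measured by TaqMan qRT-PCR, normalized to ACTB/GAPDH/POLR2A; bidirectional fit versus DMSO.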

[6] = read-out: Cytochrome P450 7A1 (Homo sapiens) (UniProt P22680); test: LTEA_HepaRG_CYP7A1: Life Technologies and Expression Analysis (LTEA) Assay for Cytochrome P450 7A1 (CYP7A1) using HepaRG (AID 2283496)
Method in brief: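 HepaRG cells plated 48 h, then switched to serum-free induction medium and exposed in duplicate for 48 h to 8-point half-log series from 100 uM in 0.5% DMSO. CYP7A1 mRNA by qRT-PCR (TaqMan), normalized to ACTB/GAPDH/POLR2A; bidirectional fit versus DMSO.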

[7] = read-out: Glutamate-cysteine ligase catalytic (GCLC), GCLC (gene 2729); test: LTEA_HepaRG_GCLC: Life Technologies and Expression Analysis (LTEA) Assay for Glutamate-cysteine ligase catalytic (GCLC) using HepaRG (AID 2283498)
Method in brief: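 Differentiated human HepaRG cells, plated 48 h then switched to serum-free induction medium, were exposed in duplicate for 48 h to 8 half-log concentrations topping at 100 uM in 0.5% DMSO. GCLC mRNA was quantified by qRT-PCR against ACTB, GAPDH and POLR2A.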

[8] = read-out: growth arrest and DNA damage 45 (GADD45G), GADD45G (gene 10912); test: LTEA_HepaRG_GADD45G: Life Technologies and Expression Analysis (LTEA) Assay for growth arrest and DNA damage 45 (GADD45G) using HepaRG (AID 2283499)
Method in brief: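 Differentiated human HepaRG cells, 48 h post-plating, exposed 48 h in serum-free induction medium to 8 half-log concentrations (top 100 uM, 0.5% DMSO) in duplicate. GADD45G mRNA measured by Fluidigm TaqMan qRT-PCR, normalized to ACTB, GAPDH, POLR2A; bidirectional fit versus DMSO.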

[9] = read-out: Glutamate-cysteine ligase regulatory (GCLM), GCLM (gene 2730); test: LTEA_HepaRG_GCLM: Life Technologies and Expression Analysis (LTEA) Assay for Glutamate-cysteine ligase regulatory (GCLM) using HepaRG (AID 2283500)
Method in brief: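 Cells were plated, cultured 48 h, switched to serum-free induction medium, then dosed in duplicate for 48 h at eight half-log concentrations up to 100 uM. RNA was then profiled by qRT-PCR; gain or loss versus DMSO was fitted.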

[10] = read-out: Glutathione S-transferase M3 (GSTM3), GSTM3 (gene 2947); test: LTEA_HepaRG_GSTM3: Life Technologies and Expression Analysis (LTEA) Assay for Glutathione S-transferase M3 (GSTM3) using HepaRG (AID 2283501)
Method in brief: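 Differentiated human HepaRG cells were exposed in duplicate for 48 h in serum-free induction medium, 8 points from 100 uM top in half-log steps, 0.5% DMSO. GSTM3 mRNA was measured by TaqMan qRT-PCR, normalized to ACTB, GAPDH and POLR2A; bidirectional fit versus DMSO.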

[11] = read-out: Heat shock 70 kDa protein 1 (HSPA1A), gene 3303; test: LTEA_HepaRG_HSPA1A: Life Technologies and Expression Analysis (LTEA) Assay for Heat shock 70 kDa protein 1 (HSPA1A) using HepaRG (AID 2283502)
Method in brief: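 Readout is HSPA1A transcript level by microfluidic qRT-PCR, normalized to three housekeeping genes and analysed for gain or loss of signal relative to 0.5% DMSO. Human HepaRG cultures received test chemicals for 48 h at up to 100 uM.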

[12] = read-out: 3-Hydroxy-3-Methylglutaryl-CoA Synthase 2 (HMGCS2), HMGCS2 (gene 3158); test: LTEA_HepaRG_HMGCS2: Life Technologies and Expression Analysis (LTEA) Assay for 3-Hydroxy-3-Methylglutaryl-CoA Synthase 2 (HMGCS2) using HepaRG (AID 2283504)
Method in brief: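 Human HepaRG cells in serum-free induction medium were exposed in duplicate for 48 h to 8-point half-log series from 100 uM top in 0.5% DMSO. HMGCS2 mRNA measured by TaqMan qRT-PCR, normalised to ACTB, GAPDH, POLR2A; bidirectional fit versus DMSO.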

[13] = read-out: HGF (gene 3082); test: LTEA_HepaRG_HGF: Life Technologies and Expression Analysis (LTEA) Assay for Hepatocyte Growth Facto (HGF) using HepaRG (AID 2283505)
Method in brief: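 Differentiated HepaRG cells in serum-free induction medium exposed 48 h in duplicate, 8 half-log concentrations from 100 uM in 0.5% DMSO. HGF mRNA by qRT-PCR, normalised to ACTB, GAPDH, POLR2A; bidirectional fitting.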

[14] = read-out: Insulin Like Growth Factor 1 (IGF1), IGF1 (gene 3479); test: LTEA_HepaRG_IGF1: Life Technologies and Expression Analysis (LTEA) Assay for Insulin Like Growth Factor 1 (IGF1) using HepaRG (AID 2283506)
Method in brief: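 HepaRG, plated 48 h, then switched to serum-free induction media; test chemical 8-pt half-log from 100 uM (0.5% DMSO), duplicate, 48 h. Lysis in RLT, TaqMan qRT-PCR, norm. ACTB/GAPDH/POLR2A. Bidirectional fit vs DMSO.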

[15] = read-out: Insulin-like growth factor-binding protein 1 (IGFBP1), IGFBP1 (gene 3484); test: LTEA_HepaRG_IGFBP1: Life Technologies and Expression Analysis (LTEA) Assay for Insulin-like growth factor-binding protein 1 (IGFBP1) using HepaRG (AID 2283508)
Method in brief: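 HepaRG cells, plated 48 h then switched to serum-free induction medium, exposed in duplicate for 48 h to 8-point half-log series from 100 uM in 0.5% DMSO. mRNA measured by qRT-PCR, normalized to ACTB/GAPDH/POLR2A; bidirectional fit versus DMSO.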

[16] = read-out: Interleukin 6 Receptor (IL6R), IL6R (gene 3570); test: LTEA_HepaRG_IL6R: Life Technologies and Expression Analysis (LTEA) Assay for Interleukin 6 Receptor (IL6R) using HepaRG (AID 2283510)
Method in brief: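 Readout is IL6R transcript level by TaqMan qRT-PCR, normalized to three housekeeping genes and fitted bidirectionally against 0.5% DMSO controls. Human HepaRG cells received chemicals for 48 h in serum-free induction medium, highest concentration 100 uM.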

[17] = read-out: Glutathione S-Transferase (GSTA2), GSTA2 (gene 2939); test: LTEA_HepaRG_GSTA2: Life Technologies and Expression Analysis (LTEA) Assay for Glutathione S-Transferase (GSTA2) using HepaRG (AID 2283497)
Method in brief: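 Human HepaRG cells, plated 48 h, then exposed in serum-free induction medium for 48 h to eight half-log concentrations up to 100 uM in 0.5% DMSO, duplicate. GSTA2 mRNA by qRT-PCR, normalized to ACTB/GAPDH/POLR2A; bidirectional fit versus DMSO.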

Measured: AC50

Chain of Cytochrome P450 3A7 (Homo sapiens) (P24462 whole entry, looked up): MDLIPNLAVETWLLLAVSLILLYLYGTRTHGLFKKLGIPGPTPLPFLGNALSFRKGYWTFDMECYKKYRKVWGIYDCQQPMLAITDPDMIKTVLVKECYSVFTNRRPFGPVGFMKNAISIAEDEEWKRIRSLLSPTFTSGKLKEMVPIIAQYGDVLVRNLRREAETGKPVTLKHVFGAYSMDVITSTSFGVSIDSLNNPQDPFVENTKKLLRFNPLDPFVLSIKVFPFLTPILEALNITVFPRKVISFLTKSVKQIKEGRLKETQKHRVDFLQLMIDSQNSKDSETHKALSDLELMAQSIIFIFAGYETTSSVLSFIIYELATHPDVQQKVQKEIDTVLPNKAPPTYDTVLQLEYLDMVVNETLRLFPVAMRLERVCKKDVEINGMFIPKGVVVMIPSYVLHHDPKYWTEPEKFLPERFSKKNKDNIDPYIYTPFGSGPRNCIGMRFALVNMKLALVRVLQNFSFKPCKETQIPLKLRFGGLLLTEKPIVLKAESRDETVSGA

Cc1ccc(N)cc1N
active: [6] 18 µM
not listed: [17]
inactive: all other assays above

Nc1ccc2ccccc2c1
active: [5] 18.9 µM
not listed: [17]
inactive: all other assays above

ClC1=C(Cl)C2(Cl)C3C(Cl)C(Cl)CC3C1(Cl)C2(Cl)Cl (stereo unspecified)
active: [5] 12.5 µM | [6] 10.4 µM | [9] 50 µM | [12] 31.7 µM | [14] 23.5 µM
inactive: all other assays above

CCOS(=O)(=O)OCC
inactive: all assays above
